Reference: the supplement of paper PMC3334620
Whole data set: some 33,000 sequences, median “E-score (-0.5 to 0.5)” near -0.043, cut for the highest 2% near 0.37. This excerpt belongs to a sample that is enriched for the highest values.

The sequences below were run against T1, Upc2 (UniProt Q12151) (assay: PBM E-score (8-mer binding enrichment) (E-score (-0.5 to 0.5)); higher = stronger / more preferred TF binding). Details: protein concentration: 200 nM; construct: GST-full length.
T1 sequence: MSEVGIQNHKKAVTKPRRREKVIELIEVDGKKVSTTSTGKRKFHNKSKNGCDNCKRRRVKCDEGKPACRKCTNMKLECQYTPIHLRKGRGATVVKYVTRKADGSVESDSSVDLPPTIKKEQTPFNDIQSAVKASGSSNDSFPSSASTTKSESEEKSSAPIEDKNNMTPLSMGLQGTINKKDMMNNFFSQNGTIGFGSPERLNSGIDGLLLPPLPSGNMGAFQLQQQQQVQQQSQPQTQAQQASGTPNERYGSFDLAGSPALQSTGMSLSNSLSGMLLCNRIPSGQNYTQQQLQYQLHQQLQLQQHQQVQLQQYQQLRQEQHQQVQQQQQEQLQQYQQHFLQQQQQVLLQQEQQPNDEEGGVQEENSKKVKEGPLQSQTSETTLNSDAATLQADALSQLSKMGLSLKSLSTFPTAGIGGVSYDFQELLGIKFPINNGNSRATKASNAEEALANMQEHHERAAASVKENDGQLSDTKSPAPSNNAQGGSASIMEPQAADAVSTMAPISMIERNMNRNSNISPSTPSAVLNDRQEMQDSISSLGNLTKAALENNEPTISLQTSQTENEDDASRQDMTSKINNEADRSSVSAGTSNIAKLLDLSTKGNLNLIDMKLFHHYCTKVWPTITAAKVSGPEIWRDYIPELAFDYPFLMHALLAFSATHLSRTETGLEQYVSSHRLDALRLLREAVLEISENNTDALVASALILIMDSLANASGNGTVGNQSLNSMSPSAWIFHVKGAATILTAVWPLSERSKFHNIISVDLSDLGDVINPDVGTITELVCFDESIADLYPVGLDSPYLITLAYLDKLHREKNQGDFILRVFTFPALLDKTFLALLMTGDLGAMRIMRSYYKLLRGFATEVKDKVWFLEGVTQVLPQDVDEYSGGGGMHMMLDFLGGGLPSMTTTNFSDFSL
Description: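 Universal 'all 10-mer' protein binding microarrays (Agilent AMADID 015681) probed with GST-tagged S. cerevisiae TFs (full-length or DBD) made by in vitro transcription/translation (PURExpress), about 100-200 nM. Bound TF was detected with fluorescent anti-GST. Each ungapped 8-mer (which stands for itself and its reverse complement) is scored by the PBM enrichment score (E-score), a modified Wilcoxon-Mann-Whitney statistic from -0.5 to +0.5, computed with the Universal PBM Analysis Suite. Scale: above 0.35 generally sequence-specific binding.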

Sequence	PBM E-score
AGGTCGTG	0.0575
ACGTAAAA	0.268
CTAAGCGA	0.416
CGTTCATC	0.353
GAAACGCA	-0.059
CTATACGC	0.458
AACGATAA	0.381
ATTCTGTA	0.0418
CCCTATAA	-0.00945
CCTGGGAC	-0.25
AAAATGGC	-0.0658
CTTTATAC	0.303
GGGAGCAA	-0.11
CACGAGAA	0.0693
AGTACGCA	-0.0414
AGATAAAG	-0.0496
GACTCGAA	-0.194
CTAAACGC	0.416
ACTTTATA	0.127
CGCTAAAC	0.345
CCTCGTAG	0.389
CATATCAG	-0.165

Sequence	PBM E-score
ATTGATAC	0.173
GTACGAAA	0.442
GGTTTAGA	-0.055
GCCGTAGA	0.189
CCGACGTA	0.225
CAACGAAA	0.221
CTCGTACA	0.489
GAGGGGAC	-0.152
CACGAGTA	0.126
GTACGGAA	0.377
ATAGCGAC	0.17
AACGAGAG	0.425
CCGAGCCA	-0.0165
CCGTTAAA	0.33
ATTGTACG	0.428
GTACGGAC	0.35
GGTATGCA	-0.00862
CACTTTCA	-0.151
ACGAAACT	0.382
ATGCGACG	0.306
ATTATAAC	-0.061
AAAAACGT	0.0237

Sequence	PBM E-score
AGTATGCC	-0.189
CACGAGCA	-0.0761
CGTATAAA	0.477
CTGTACAC	0.152
CCGTTTAG	0.468
CGGTTCAC	-0.117
ACCGAAAG	0.108
AGTACAAC	-0.0045
AAGGTGGA	-0.0852
GACTGATC	-0.118
AACGATAT	0.39
GCTAGTGA	-0.115
AGTTGGCA	0.0278
GATCCAGA	0.0551
CGTACGTC	0.338
ATATACTG	0.0777
AGAAACGC	-0.037
AAGTATAC	0.306
CCGTACAG	0.418
CCGTACCC	0.379
CTTGGATA	-0.103
ACGGGCTC	0.128

Sequence	PBM E-score
TGTCGTAA	0.433
AGCGTACC	0.212
GGATCGGA	0.0439
GCAAGGAC	-0.135
GGCGTTGA	-0.0389
GCGAGCGA	0.226
AAGCTTGG	0.127
ACTCAGTC	-0.097
CGTACCCA	0.376
CAGGTGAG	-0.277
GAGTCAAA	-0.229
ATGGCTCA	-0.1
AAGACTGG	-0.109
CGCGTAAG	0.205
ACCGATAG	-0.0483
AGCTCGTG	0.107
AGCATCCG	0.106
TAAACGTA	0.407
CTACGGCA	0.0153
CAGTCGTA	0.416
ATAAACTG	-0.0103
ACAAAGGA	-0.0862
